One may read the AC50 as the concentration giving half of the maximal activity seen.

Inconclusive results are not listed. Calls of active or inactive are those of the source. The calls were made as follows, unless noted: active = hit-call score of the fitted dose curve at least 0.9, where 1 is the maximum; inconclusive = response in the unintended direction; inactive = score below 0.9.

Sequence of human Retinoid X Receptor beta (RXRb), RXRB (gene 6257) (P28702 whole entry, looked up): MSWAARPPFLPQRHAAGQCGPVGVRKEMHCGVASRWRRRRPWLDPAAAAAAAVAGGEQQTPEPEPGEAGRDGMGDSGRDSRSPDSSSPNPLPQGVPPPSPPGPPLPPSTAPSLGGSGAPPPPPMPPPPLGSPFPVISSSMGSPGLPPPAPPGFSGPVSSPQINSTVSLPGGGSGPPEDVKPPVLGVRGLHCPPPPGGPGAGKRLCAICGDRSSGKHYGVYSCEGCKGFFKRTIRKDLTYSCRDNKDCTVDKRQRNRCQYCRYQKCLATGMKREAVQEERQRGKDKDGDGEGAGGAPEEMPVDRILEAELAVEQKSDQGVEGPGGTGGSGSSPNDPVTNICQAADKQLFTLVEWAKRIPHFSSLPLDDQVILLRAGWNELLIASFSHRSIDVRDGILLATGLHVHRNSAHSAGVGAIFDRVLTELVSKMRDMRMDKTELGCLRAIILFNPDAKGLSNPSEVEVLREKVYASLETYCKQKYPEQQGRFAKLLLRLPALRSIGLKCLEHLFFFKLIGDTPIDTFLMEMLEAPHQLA
Sequence of E-selectin (Homo sapiens) (P16581 whole entry, looked up): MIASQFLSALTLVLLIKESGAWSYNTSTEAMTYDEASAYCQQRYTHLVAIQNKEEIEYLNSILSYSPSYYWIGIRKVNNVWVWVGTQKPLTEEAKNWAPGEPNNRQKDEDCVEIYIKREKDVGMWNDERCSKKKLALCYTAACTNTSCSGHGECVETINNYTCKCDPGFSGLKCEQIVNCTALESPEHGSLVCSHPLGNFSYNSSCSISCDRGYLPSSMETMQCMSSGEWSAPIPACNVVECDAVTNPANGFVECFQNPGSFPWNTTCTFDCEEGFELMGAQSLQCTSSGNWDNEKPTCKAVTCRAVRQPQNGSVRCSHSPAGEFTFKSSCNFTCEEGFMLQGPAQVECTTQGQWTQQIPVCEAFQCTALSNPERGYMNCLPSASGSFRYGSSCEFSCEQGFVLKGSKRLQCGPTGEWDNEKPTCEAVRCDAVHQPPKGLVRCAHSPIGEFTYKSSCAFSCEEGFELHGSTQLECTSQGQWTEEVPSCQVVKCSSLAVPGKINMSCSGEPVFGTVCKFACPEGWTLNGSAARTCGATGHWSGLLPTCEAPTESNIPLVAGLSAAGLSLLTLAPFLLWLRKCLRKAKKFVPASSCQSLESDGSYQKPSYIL
Sequence of human Thyroid Receptor alpha (THRa1), THRA (gene 7067) (P10827 whole entry, looked up): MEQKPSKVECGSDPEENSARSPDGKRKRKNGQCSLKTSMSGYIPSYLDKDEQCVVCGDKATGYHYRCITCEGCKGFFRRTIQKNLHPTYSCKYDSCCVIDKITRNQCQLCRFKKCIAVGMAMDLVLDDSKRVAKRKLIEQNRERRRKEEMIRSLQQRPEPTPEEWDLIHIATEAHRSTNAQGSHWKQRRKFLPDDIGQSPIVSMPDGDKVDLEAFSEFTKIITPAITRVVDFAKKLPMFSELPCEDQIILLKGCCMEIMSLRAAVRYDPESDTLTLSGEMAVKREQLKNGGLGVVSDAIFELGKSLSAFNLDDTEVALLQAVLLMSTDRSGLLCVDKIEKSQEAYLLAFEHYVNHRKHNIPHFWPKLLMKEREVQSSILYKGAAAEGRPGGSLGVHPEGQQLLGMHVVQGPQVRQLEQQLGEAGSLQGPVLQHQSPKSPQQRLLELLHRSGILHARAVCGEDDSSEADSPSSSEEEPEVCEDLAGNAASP
Sequence of human RAR-related Orphan Receptor gamma (RORg), RORC (gene 6097) (P51449 whole entry, looked up): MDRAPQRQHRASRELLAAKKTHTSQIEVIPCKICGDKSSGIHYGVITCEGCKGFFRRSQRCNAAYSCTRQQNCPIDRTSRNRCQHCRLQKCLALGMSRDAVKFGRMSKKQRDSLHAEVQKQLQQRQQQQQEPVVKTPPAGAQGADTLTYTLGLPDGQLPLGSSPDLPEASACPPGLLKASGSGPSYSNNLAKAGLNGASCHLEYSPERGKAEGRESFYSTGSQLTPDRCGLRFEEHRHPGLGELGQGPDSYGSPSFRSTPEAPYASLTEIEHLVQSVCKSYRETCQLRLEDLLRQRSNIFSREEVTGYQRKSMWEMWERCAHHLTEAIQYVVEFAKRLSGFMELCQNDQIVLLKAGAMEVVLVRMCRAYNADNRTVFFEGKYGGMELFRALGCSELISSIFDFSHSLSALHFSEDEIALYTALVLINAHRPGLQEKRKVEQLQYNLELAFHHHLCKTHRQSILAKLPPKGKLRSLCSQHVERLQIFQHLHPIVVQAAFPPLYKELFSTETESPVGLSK

The first test addresses human RAR-related Orphan Receptor gamma (RORg), RORC (gene 6097) (UniProt P51449). Description: ATG_RORg_TRANS: Attagene TRANS-FACTORIAL HepG2 Assay for human RAR-related Orphan Receptor gamma (RORg) (AID 2283011).
Details: not given
A digest of the protocol:
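First, HepG2 liver cells were transfected with GAL4-UAS-driven reporter constructs and the RORg-Gal4 fusion. Next, they were treated with chemical for 24 h. Finally, reporter mRNA was quantified by RT-PCR and capillary electrophoresis, with upward activity fitted against DMSO.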
With `CCCC(=O)OC(C)(C)Cc1ccccc1`, the compound was classed as inactive.
As for `CS(=O)(=O)c1ccc(Cl)cc1`, the compound was classed as inactive.
As for `Cc1ccc(OC(=O)c2ccccc2O)cc1`, the result was inactive.
For the compound `CC=CC=CCOC(=O)C(C)C`, the outcome was inactive.
In the case of `CCCCCCCCCC(=O)OC`, the outcome was inactive.
With `OCCc1ccccc1`, the compound was classed as inactive.
On to `C=Cc1ccc(C)cc1`, for which the compound was classed as inactive.
As for `IC(I)I`, the outcome was inactive.
For the compound `Cc1c(Cl)cccc1[N+](=O)[O-]`, the outcome was inactive.

For the next test, the target named is Retinoic acid receptor RXR-alpha (Homo sapiens) (UniProt P19793). The test can be described thus: ATG_RXRa_TRANS: Attagene TRANS-FACTORIAL HepG2 Assay for human Retinoid X Receptor alpha (RXRa) (AID 2283012).
Sequence of Retinoic acid receptor RXR-alpha (Homo sapiens) (P19793 whole entry, looked up): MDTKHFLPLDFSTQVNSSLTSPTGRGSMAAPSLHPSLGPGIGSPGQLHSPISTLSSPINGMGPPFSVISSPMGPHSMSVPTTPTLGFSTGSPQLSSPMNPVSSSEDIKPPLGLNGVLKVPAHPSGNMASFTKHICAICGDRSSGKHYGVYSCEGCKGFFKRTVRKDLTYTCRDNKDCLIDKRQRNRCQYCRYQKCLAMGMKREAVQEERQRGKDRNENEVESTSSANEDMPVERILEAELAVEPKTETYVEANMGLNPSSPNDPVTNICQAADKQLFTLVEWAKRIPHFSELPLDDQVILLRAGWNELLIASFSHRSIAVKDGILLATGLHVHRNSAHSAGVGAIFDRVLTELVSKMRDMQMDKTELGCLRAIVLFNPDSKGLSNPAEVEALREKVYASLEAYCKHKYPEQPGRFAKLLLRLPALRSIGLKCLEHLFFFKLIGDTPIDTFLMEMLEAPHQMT
Details: not given
In outline: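 Transient transfection of human HepG2 with multiple GAL4-UAS reporter constructs; 24 h compound exposure; total RNA isolated, reverse-transcribed, PCR-amplified, 6-FAM labelled, HpaI-cut, resolved by capillary electrophoresis. Positive-direction fit versus DMSO.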
For the compound `COc1ccc(OC)c(N=Nc2c(O)ccc3ccccc23)c1`, the call was inactive.
Take `Oc1c(Cl)cc(Cl)c(Cl)c1Cc1c(O)c(Cl)cc(Cl)c1Cl`: the call was inactive.
`CN(c1nccc(=O)[nH]1)C1CCN(c2nc3ccccc3n2Cc2ccc(F)cc2)CC1`: the result was inactive.
Regarding `COC(=O)c1ccc(OC)cc1`, the compound was called inactive.
As to `CC(=O)C(C)O` (stereo unspecified), the compound was classed as inactive.
Regarding `CN1CCOCC1`, the call was inactive.
Turning to `CCCCCCCCCCCCCC(=O)OCC(O)CO` (stereo unspecified), the call was inactive.
As for `COC(=O)c1cccnc1`, the compound was called inactive.
Regarding `C=CC(=C)CCCC(C)(C)OC(C)=O`, the compound was classed as inactive.
In the case of `O=C(O)c1cc(C(=O)O)cc([N+](=O)[O-])c1`, the outcome was inactive.
In the case of `CC(=O)C1(C)CC2=C(CCCC2(C)C)CC1C` (stereo unspecified), the compound was classed as inactive.
For `CC(C)CCCCCCCCCCCCCCC(=O)O`, the result was inactive.
Still for that read-out and setting: with `c1ccc(Oc2ccccc2)cc1` the entry was “inactive”.
Same read-out and setting: under `Cc1c(C2(c3cc(Br)c(O)c(Br)c3C)OS(=O)(=O)c3ccccc32)cc(Br)c(O)c1Br` stands “inactive”; under `Cc1ccc(OC(=O)c2ccccc2O)cc1`, “inactive”; under `OCCc1ccccc1`, “inactive”.

A further test concerns the target human Retinoid X Receptor beta (RXRb), RXRB (gene 6257) (UniProt P28702). The test can be described thus: ATG_RXRb_TRANS: Attagene TRANS-FACTORIAL HepG2 Assay for human Retinoid X Receptor beta (RXRb) (AID 2283013).
Details: not given
A digest of the protocol:
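Transfect HepG2 with GAL4-UAS multi-reporter constructs (chimeric NR-Gal4, TRANS format); dose compound 24 h; isolate RNA, RT-PCR, FAM primer extension, HpaI digest; quantify by capillary electrophoresis; positive direction vs DMSO.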
For `COc1ccc(OC)c(N=Nc2c(O)ccc3ccccc23)c1`, the outcome was inactive.
On to `Oc1c(Cl)cc(Cl)c(Cl)c1Cc1c(O)c(Cl)cc(Cl)c1Cl`, for which the AC50 is 12.7 µM (active).
In the case of `CN(c1nccc(=O)[nH]1)C1CCN(c2nc3ccccc3n2Cc2ccc(F)cc2)CC1`, the outcome was inactive.
`CN(C)C(=S)SC(=S)N(C)C`: the result was inactive.
Still for that read-out and setting: under `CCN(CCN)c1cccc(C)c1` stands “inactive”; under `CS(C)=O`, “inactive”.
With `CCCCCCCCCCCCCC(=O)OCC(O)CO` (stereo unspecified), the compound was classed as inactive.
Consider `C=CC(C)C#N` (stereo unspecified), for which the compound was classed as inactive.
In the case of `Brc1ccc(Br)c(Br)c1`, the AC50 was 137 µM (active).
Regarding `O=C(O)c1cc(C(=O)O)cc([N+](=O)[O-])c1`, the result was inactive.
Turning to `COc1ccccc1N=Nc1c(S(=O)(=O)O)cc2cc(S(=O)(=O)O)cc(NC(C)=O)c2c1O`, the compound was called inactive.
As to `CC(C)CC(C)CC(O)CC(C)C` (stereo unspecified), the call was inactive.
As for `CC(=O)C1(C)CC2=C(CCCC2(C)C)CC1C` (stereo unspecified), the AC50 was 36.1 µM (active).
On to `CC(C)CCCCCCCCCCCCCCC(=O)O`, for which the AC50 was 11.4 µM (active).
On to `O=CCc1ccccc1`, for which the call was inactive.
On the same count and under the same terms, under `Cc1cc(CCC(=O)OCCOCCOCCOC(=O)CCc2cc(C)c(O)c(C(C)(C)C)c2)cc(C(C)(C)C)c1O` stands “inactive”; under `CC(=O)O[C@@H]1C[C@@H]2CC[C@@]1(C)C2(C)C`, “inactive”.
Regarding `c1ccc(Oc2ccccc2)cc1`, the concentration at half-maximal activity (AC50) is 114 µM (active).
The same measure, in the same setting: under `CCCC(=O)OC(C)(C)Cc1ccccc1` stands 63.9 µM (active).
With `CS(=O)(=O)c1ccc(Cl)cc1`, the compound was called inactive.
Consider `CCCCCCCCCC(=O)OC`, for which the AC50 is 47 µM (active).
Turning to `OCCc1ccccc1`, the result was inactive.
Turning to `C=Cc1ccc(C)cc1`, the compound was classed as inactive.
For the compound `IC(I)I`, the outcome was inactive.
For `Cc1c(Cl)cccc1[N+](=O)[O-]`, the compound was called inactive.

A further test concerns the target human Thyroid Receptor alpha (THRa1), THRA (gene 7067) (UniProt P10827). The test can be described thus: ATG_THRa1_TRANS: Attagene TRANS-FACTORIAL HepG2 Assay for human Thyroid Receptor alpha (THRa1) (AID 2283014).
Details: not given
In outline:
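Reporter transcript induction, read by capillary electrophoresis of 6-FAM-labelled RT-PCR products, reflects activity of a transfected THRa1-Gal4 fusion in HepG2 liver cells. Cells were dosed for 24 h; activity was fitted in the positive direction against DMSO.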
Regarding `COc1ccc(OC)c(N=Nc2c(O)ccc3ccccc23)c1`, the call was inactive.
For `Oc1c(Cl)cc(Cl)c(Cl)c1Cc1c(O)c(Cl)cc(Cl)c1Cl`, the AC50 is 0.657 µM (active).
As to `CN(c1nccc(=O)[nH]1)C1CCN(c2nc3ccccc3n2Cc2ccc(F)cc2)CC1`, the outcome was inactive.
`O=C(c1ccccc1)C(O)c1ccccc1` (stereo unspecified): the result was inactive.
For `CN(C)C(=S)SC(=S)N(C)C`, the compound was classed as inactive.
Regarding `CCN(CCN)c1cccc(C)c1`, the outcome was inactive.
For the compound `CS(C)=O`, the result was inactive.
As to `CCCCCCCCCCCCCC(=O)OCC(O)CO` (stereo unspecified), the compound was called inactive.
With `COC(=O)c1cccnc1`, the compound was called inactive.
With `C=CC(C)C#N` (stereo unspecified), the compound was called inactive.
Regarding `CCCC[P+](CCCC)(CCCC)CCCC`, the outcome was inactive.
On the same count and under the same terms, with `C=CC(=C)CCCC(C)(C)OC(C)=O` the entry was “inactive”; with `O=C(O)c1cc(C(=O)O)cc([N+](=O)[O-])c1`, “inactive”.
Regarding `CC(C)CC(C)CC(O)CC(C)C` (stereo unspecified), the call was inactive.
As for `OCCCCC(O)CO` (stereo unspecified), the result was inactive.
In the case of `CC(C)CCCCCCCCCCCCCCC(=O)O`, the compound was called inactive.
The same measure, in the same setting: under `Cc1cc(CCC(=O)OCCOCCOCCOC(=O)CCc2cc(C)c(O)c(C(C)(C)C)c2)cc(C(C)(C)C)c1O` stands “inactive”.
Take `Nc1ccn([C@H]2CS[C@@H](CO)O2)c(=O)n1`: the result was inactive.
As for `Cc1c(C2(c3cc(Br)c(O)c(Br)c3C)OS(=O)(=O)c3ccccc32)cc(Br)c(O)c1Br`, the call was inactive.
`Cc1ccc(OC(=O)c2ccccc2O)cc1`: the outcome was inactive.
For `CC=CC=CCOC(=O)C(C)C`, the outcome was inactive.
Still for that read-out and setting: under `OCCc1ccccc1` stands “inactive”; under `C=Cc1ccc(C)cc1`, “inactive”; under `IC(I)I`, “inactive”.

Read-out in the next test: E-selectin (Homo sapiens) (UniProt P16581)
The test can be described thus: BSK_3C_Eselectin: BioMAP Diversity Plus: 3C Assay for Eselectin Biomarker Activity (AID 2283015; active = hit-call score of the fitted dose curve at least 0.9, where 1 is the maximum; inactive = score below 0.9;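 as to outcome: cell surface E-selectin protein quantified by ELISA 24 h after dosing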). To be noted: primary human endothelial cells (HUVEC); actives raise or lower the signal. In outline:
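ELISA read-out of E-selectin on endothelial monolayers after 24 h chemical treatment. Human umbilical vein primary cells served as the system, with DMSO defining baseline activity for bidirectional fitting.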
On to `COc1ccc(OC)c(N=Nc2c(O)ccc3ccccc23)c1`, for which the outcome was inactive.
For `Oc1c(Cl)cc(Cl)c(Cl)c1Cc1c(O)c(Cl)cc(Cl)c1Cl`, the AC50 was 13 µM (active).
For the compound `CN(c1nccc(=O)[nH]1)C1CCN(c2nc3ccccc3n2Cc2ccc(F)cc2)CC1`, the result was inactive.
Turning to `CN(C)C(=S)SC(=S)N(C)C`, the AC50 is 19.9 µM (active).
Regarding `Cc1cc(CCC(=O)OCCOCCOCCOC(=O)CCc2cc(C)c(O)c(C(C)(C)C)c2)cc(C(C)(C)C)c1O`, the result was inactive.
Turning to `c1ccc(Oc2ccccc2)cc1`, the AC50 is 35.9 µM (active).
For the compound `IC(I)I`, the result was inactive.
